Screening results as filed in PubChem BioAssay.
Sa RN4220 lethal: growth inhibition of S. aureus RN4220, primary screen, OD600; 0.33% of 330,000 active; AID 1259311, 2017; 16 h; inhibition, % (concentration not given with the values); in the data active = inhibition above about 85%;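 also: plate controls were untreated cells for no effect and reference antibiotic for full effect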
Sa ugtP lethal: growth inhibition of ugtP-null S. aureus, primary screen, RN4220 ugtP deletion, OD600; growth inhibition, % (no concentration beside the values); AID 1259309, 2017; 16 h; 0.54% of 330,000 active; in the data active = growth inhibition above about 68%;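 also: plate controls were untreated wells for no effect and antibiotic for full effect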
TcdB inh: TcdB glycohydrolase inhibitors, primary screen, biochemical, single point, plate reader | Toxin B (Clostridioides difficile), P18177 | TcdB glycohydrolase enzymatic assay | inhibition, % at 9.99 µM | 0.24% of 350,000 active | AID 652162, 2013; in the data active = inhibition above about 10%
Target sequence (P18177 whole entry, looked up): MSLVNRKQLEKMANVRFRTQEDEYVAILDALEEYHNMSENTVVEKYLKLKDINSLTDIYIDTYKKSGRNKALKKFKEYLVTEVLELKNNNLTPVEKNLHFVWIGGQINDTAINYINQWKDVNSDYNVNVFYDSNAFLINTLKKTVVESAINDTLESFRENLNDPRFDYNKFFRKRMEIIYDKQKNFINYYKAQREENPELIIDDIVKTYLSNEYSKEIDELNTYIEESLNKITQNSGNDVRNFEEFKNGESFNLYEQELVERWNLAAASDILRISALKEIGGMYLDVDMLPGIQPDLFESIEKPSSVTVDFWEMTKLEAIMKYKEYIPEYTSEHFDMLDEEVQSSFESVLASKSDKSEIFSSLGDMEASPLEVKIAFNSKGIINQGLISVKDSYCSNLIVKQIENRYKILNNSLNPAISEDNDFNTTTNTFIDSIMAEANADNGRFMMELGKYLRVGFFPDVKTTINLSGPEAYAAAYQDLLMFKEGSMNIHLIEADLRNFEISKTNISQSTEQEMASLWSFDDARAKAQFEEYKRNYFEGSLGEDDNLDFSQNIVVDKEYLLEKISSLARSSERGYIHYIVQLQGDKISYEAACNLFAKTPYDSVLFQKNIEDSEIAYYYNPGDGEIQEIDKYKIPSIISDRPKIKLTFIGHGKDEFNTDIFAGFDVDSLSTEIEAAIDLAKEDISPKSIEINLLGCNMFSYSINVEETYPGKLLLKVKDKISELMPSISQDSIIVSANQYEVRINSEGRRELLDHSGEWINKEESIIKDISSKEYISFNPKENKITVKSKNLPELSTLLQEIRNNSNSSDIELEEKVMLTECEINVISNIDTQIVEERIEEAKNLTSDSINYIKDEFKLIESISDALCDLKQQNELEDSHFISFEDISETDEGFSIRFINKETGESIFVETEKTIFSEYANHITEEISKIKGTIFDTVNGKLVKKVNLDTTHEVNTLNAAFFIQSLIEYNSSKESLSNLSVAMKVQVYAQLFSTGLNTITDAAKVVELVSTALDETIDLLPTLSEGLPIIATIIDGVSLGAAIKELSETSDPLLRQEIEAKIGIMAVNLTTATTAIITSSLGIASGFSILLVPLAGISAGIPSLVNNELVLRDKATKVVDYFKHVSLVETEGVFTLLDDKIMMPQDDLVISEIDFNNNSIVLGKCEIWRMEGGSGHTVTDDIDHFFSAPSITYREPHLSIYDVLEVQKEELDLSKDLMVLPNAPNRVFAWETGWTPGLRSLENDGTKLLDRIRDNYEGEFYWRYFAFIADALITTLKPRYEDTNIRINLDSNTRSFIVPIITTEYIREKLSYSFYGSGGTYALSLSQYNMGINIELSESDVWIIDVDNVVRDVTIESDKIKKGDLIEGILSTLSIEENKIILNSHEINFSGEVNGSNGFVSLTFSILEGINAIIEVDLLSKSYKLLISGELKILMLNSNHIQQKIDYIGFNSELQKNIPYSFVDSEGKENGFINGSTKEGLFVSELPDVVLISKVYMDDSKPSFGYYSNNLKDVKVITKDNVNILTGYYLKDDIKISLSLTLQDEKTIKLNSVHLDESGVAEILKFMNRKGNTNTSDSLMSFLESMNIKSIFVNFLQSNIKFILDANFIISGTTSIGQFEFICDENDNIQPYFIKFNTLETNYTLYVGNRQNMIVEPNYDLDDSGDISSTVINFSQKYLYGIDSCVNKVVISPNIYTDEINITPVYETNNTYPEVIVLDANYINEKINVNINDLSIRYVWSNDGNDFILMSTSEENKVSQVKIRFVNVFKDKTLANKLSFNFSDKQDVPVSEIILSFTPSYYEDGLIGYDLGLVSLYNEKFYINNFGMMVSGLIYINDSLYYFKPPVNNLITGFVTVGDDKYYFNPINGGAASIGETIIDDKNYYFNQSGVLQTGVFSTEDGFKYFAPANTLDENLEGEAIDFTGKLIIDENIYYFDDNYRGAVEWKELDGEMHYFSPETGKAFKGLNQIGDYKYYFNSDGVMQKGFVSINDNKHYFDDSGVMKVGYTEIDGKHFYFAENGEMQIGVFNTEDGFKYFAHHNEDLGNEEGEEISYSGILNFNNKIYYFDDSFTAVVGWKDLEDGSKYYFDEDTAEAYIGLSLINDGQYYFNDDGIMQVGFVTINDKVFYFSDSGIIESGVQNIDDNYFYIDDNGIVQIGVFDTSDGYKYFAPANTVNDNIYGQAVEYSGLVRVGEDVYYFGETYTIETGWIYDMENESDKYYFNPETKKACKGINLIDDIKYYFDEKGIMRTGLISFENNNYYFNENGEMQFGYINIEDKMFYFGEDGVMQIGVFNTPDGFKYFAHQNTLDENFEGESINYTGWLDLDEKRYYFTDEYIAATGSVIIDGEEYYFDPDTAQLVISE
PfHsp40 yeast: rescue of yeast from PfHsp40 toxicity, primary screen, S. cerevisiae, ATP luminescence; S. cerevisiae expressing PfHsp40, growth rescue; growth rescue, % at 12.5 µM; 0.68% of 340,000 active; AID 504582, 2011; in the data active = growth rescue above about 28%, passing the limit was not always enough; inconclusive = no clear call, values can overlap the other calls;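 also: yeast W303a lacking pdr1 and pdr3 grown in galactose medium; growth measured after three days at 30 °C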
PrP 5UTR inh: inhibition of PrP 5' UTR reporter expression; cell-based PrP 5' UTR mRNA reporter, plate reader; inhibition, % (concentration not given with the values); 0.35% of 340,000 active; AID 488862, 2010; in the data active = inhibition above about 52%; also: 0 = median of the neutral control wells
* = called active by the depositor; ? = inconclusive; . = no result shown. A selection: hits, their analogues and other compounds. The true share with any hit is near 1.2%.

SMILES | Sa RN4220 lethal | Sa ugtP lethal | TcdB inh | PfHsp40 yeast | PrP 5UTR inh
C/C(=N\NC(=O)c1cc(-c2cccnc2)nc2ccccc12)c1ccc(O)cc1O | . | . | . | 77.7* | 31.7
COc1nc(SC)nc(Cl)c1Cc1ccc(OC(C)C)cc1 | -7.3 | 92.1* | -1.4 | -1.8 | -10.8
COc1ccccc1/C=C1\SC(=S)N(CCC(=O)NNC(=O)c2ccccc2O)C1=O | 21.1 | -10.5 | . | 104.9* | -19.1
COc1cc(OC)c(OC)cc1C=NNC(=O)CCc1c(C)n[nH]c1C | 1.3 | 4.9 | . | . | .
N#CSCC(=O)c1cccc2ccccc12 | 7.2 | -1.5 | -0.3 | 146.2* | -9.7
Cc1ccc(CSc2ncnc3c2cnn3Cc2ccccc2)cc1 | -4.0 | 90.4* | . | 0.0 | -16.8
CC(C)CC#Cc1cnc2c(c1)C(=O)N([C@@H](C)CO)C[C@@H](C)[C@H](CN(C)Cc1cncnc1)O2 | . | . | 1.2 | . | .
C[C@H](CO)N1C[C@H](C)[C@@H](CN(C)C(=O)NC2CCCCC2)Oc2ccc(NC(=O)Nc3ccc(F)cc3)cc2CC1=O | . | . | -1.4 | . | .
CCCn1nc([N+](=O)[O-])c(C(C#N)c2nc3ccccc3o2)c(Cl)c1=O (stereo not drawn) | 4.7 | 5.8 | . | -0.4 | -8.6
c1ccc(-c2ccc(-n3ccnc3)cc2)cc1 | 5.2 | 4.0 | . | 0.6 | -91.5
C[C@@H]1CCCCO[C@H](CN(C)Cc2ccc(C(=O)O)cc2)[C@H](C)CN([C@H](C)CO)C(=O)c2cc(NS(=O)(=O)c3ccc(F)cc3)ccc2O1 | . | . | 1.1 | . | .
O=C1C=C(c2ccccc2)C[C@H](c2cccs2)[C@H]1n1nnc([N+](=O)[O-])n1 | 59.2 | 100.4* | . | -0.3 | -55.0
COc1ccc(S(=O)(=O)Nc2ccc3c(c2)C(=O)N([C@H](C)CO)C[C@@H](C)[C@@H](CN(C)Cc2ccc(C(=O)O)cc2)OCCCC[C@H](C)O3)cc1 | . | . | -12.5 | . | .
O=C(CNC(=O)c1ccc(Br)o1)NCc1cccc(Cl)c1 | -0.5 | -1.1 | 0.0 | 1.2 | -8.1
COc1ccc(-c2noc(-c3ccccc3F)n2)cc1 | -1.6 | 13.4 | 0.5 | 5.9 | -92.7
COc1ccc(NC(=O)c2cc(S(=O)(=O)N3CCc4ccccc43)cn2C)c(OC)c1 | . | . | . | 0.8 | 1.2
COc1cccc(NC(=O)CN(C)C(=O)c2cccc(NS(=O)(=O)c3ccc(Br)cc3)c2)c1 | -0.4 | -1.3 | 0.7 | 13.5 | -13.8
CO[C@H]1CN(C)C(=O)c2cc(C#N)ccc2OC[C@H]2O[C@@H](CC[C@@H]2OC)CCN(C)C(=O)[C@H]1C | . | . | 0.6 | . | .
O=C(O)C1CCC(CN(Cc2cccc(Br)c2)C(=S)Nc2ccccc2F)CC1 (stereo not drawn) | 6.5 | 21.7 | 11.5* | -0.2 | -12.0
CCCCCCCCNC(=O)CCNC(=O)c1ccc(C(C)(C)C)cc1 | 2.0 | -21.2 | -9.1 | 47.1* | -6.4
COc1ccc(-c2noc(-c3ccccc3-c3ccccc3)n2)cc1 | -3.3 | 88.3* | . | 1.2 | -13.4
CC(=O)c1ccc(Oc2cc(-c3ccccc3)nc(-c3ccccc3)n2)cc1 | -4.0 | 8.8 | 1.6 | 0.0 | -11.3
O=C(NN=Cc1ccc2cccnc2c1)c1ccco1 | 4.3 | -7.1 | . | . | .
Cc1c(C2(O)CCCCC2)[nH]c2ccccc12 | . | . | 1.6 | . | .
Clc1ccc(-c2ccc(C=NNc3nncc(-c4ccccc4)n3)o2)cc1 | 5.8 | 2.5 | . | . | .
SMILES | Sa RN4220 lethal | Sa ugtP lethal | TcdB inh | PfHsp40 yeast | PrP 5UTR inh
CCOc1cc(CNCc2ccncc2)cc(Br)c1OCc1ccc(F)cc1 | 12.1 | 93.6* | . | -0.6 | -12.1
O=C(Nc1ccc(F)cc1)N[C@@H]1CC[C@@H](CCNC(=O)c2ccccc2F)O[C@H]1CO | . | . | -0.9 | . | .
O=C(NCc1ccccc1)[C@@H]1CCCN1C(=O)[C@@H]1CCCN1C(=O)c1cccs1 | . | . | 11.5* | . | .
Cc1nc2ccccn2c1C(=O)NN=Cc1ccc([N+](=O)[O-])o1 | 97.9* | 82.4 | . | . | .
CCCCNS(=O)(=O)c1ccc(OCC(=O)OC)cc1 | 7.2 | 5.9 | 10.4* | -0.1 | -11.1
CCC(C)CCN1C(Nc2ccccc2)=NCC1C (stereo not drawn) | 6.3 | -4.1 | . | . | .
Cc1ccc(S(=O)(=O)N(C)C[C@H]2Oc3ccc(NC(=O)Cn4cnnn4)cc3C(=O)N([C@@H](C)CO)C[C@H]2C)cc1 | . | . | 0.7 | . | .
CNC[C@H]1Oc2ccc(NS(=O)(=O)c3ccccc3)cc2C(=O)N([C@H](C)CO)C[C@H]1C | . | . | 0.3 | . | .
COc1ccc(S(=O)(=O)N(C)C[C@H]2Oc3ccc(NC(=O)Nc4ccc5c(c4)OCO5)cc3CC(=O)N([C@H](C)CO)C[C@@H]2C)cc1 | . | . | -1.4 | . | .
CN(CCN1CCOCC1)C(=O)CC1C(=O)NCCN1Cc1ccccc1C(F)(F)F (stereo not drawn) | 0.1 | 2.7 | 19.1* | -1.7 | -1.7
COc1ccc(SC[C@H](C)CN2CC[C@H](NC(=O)OCc3ccccc3)CCC2=O)cc1 | . | . | 10.2* | 3.3 | 1.3
C[C@@H]1CCCCO[C@H](CN(C)S(=O)(=O)c2ccc(Cl)cc2)[C@H](C)CN([C@@H](C)CO)C(=O)c2cc(NC(=O)NC3CCCCC3)ccc2O1 | . | . | 1.3 | . | .
COc1ccc(NC(=O)c2cc(S(=O)(=O)N3CCc4ccccc43)cn2C)cc1OC | -1.8 | 6.7 | 16.0* | -0.8 | -22.4
C[C@@H]1CN([C@@H](C)CO)C(=O)Cc2cc(NC(=O)Cc3ccccc3)ccc2O[C@@H]1CN(C)CC1CC1 | . | . | -0.9 | . | .
CC(C(=O)NC1C(=O)N2C(C(=O)O)=C(CSc3nnnn3C)CSC12)n1cc(Br)cn1 (stereo not drawn) | 100.2* | 99.8* | -0.8 | -0.2 | -12.5
CC(C)(C)c1ccc(C(=O)NNC(=O)c2ccc(Cl)cc2)cc1 | 2.7 | -0.8 | 2.6 | 1.0 | -3.2
CCCOc1ccc(Cc2c(Cl)nc(SC)nc2N(C)C)cc1 | -2.2 | 87.3* | 0.5 | -1.9 | -10.5
CCCc1cc(=O)oc2c(CNc3ccc(OCC)cc3)c(O)ccc12 | 5.4 | 14.2 | 1.7 | 47.7* | -11.4
COc1ccc(-c2n(CC(=O)OC3CC(C)CCC3C(C)C)c3ccccc3[n+]2C)cc1 (stereo not drawn) | 100.6* | 100.5* | 0.5 | 0.1 | -19.0
CCCCCc1cc(O)c2c(C)cc(=O)oc2c1 | -8.1 | -23.5 | . | 55.8* | -22.6
Oc1cccc(-c2nc3c4c(ncn3n2)-c2ccccc2CC42CCCC2)c1 | 31.2 | 88.8* | 1.8 | -0.2 | -17.6
CCC1=NN(C(=O)c2cccc(Br)c2)C(O)(c2ccc(Br)cc2)C1 (stereo not drawn) | 60.8 | 80.6 | -0.4 | 91.2* | -10.7
CCNC(=O)C[C@H]1CC[C@@H]2[C@@H](COc3ccc(NC(=O)c4cccc(OC)c4)cc3C(=O)N2C)O1 | . | . | 10.2* | . | .
Cn1nnnc1SCC1=C(C(=O)O)N2C(=O)C(NC(=O)C3CC3c3ccccc3)C2SC1 (stereo not drawn) | 100.2* | 99.6* | 0.4 | -1.5 | -11.8
O=C(Nc1ccccc1C(=O)O)c1cccc(F)c1 | 6.5 | -3.3 | . | -1.1 | 20.0
O=C(N/N=C/c1cccc([N+](=O)[O-])c1)c1ccc(Br)cc1 | . | . | 10.9* | -0.4 | -34.7
Cc1onc(-c2ccccc2)c1C(=O)N/N=C/c1cn(C)c2ccccc12 | . | . | 13.4* | -0.5 | -10.8
CC(=O)OCC(=O)Nc1ccc([N+](=O)[O-])cc1Cl | 3.2 | 2.7 | 1.2 | -0.6 | -11.8
CCC(=O)N(Cc1ccco1)c1nc(-c2ccccc2)cs1 | 3.1 | 32.4 | . | -1.0 | -24.1
